Screening data from PubChem.
The list is not random: actives were taken first. Their share in the collection is about 3.1%.
PREPL inh: PREPL enzyme inhibitors, primary screen, biochemical, fluorescence polarization | Prolyl endopeptidase-like (Homo sapiens), Q4J6C6 | recombinant PREPL, fluorescence polarization activity-based probe | inhibition, % at 5.96 µM | actives 0.68% (n = 320,000); in the data active = inhibition above about 43%
ATG4B inhibitor: ATG4B protease inhibitors, primary screen, biochemical, fluorescence, uHTS | Cysteine protease ATG4B (Homo sapiens), Q9Y4P1 | ATG4B cleavage of LC3-PLA2, NBD-HPC fluorescence, 1 h | inhibition, % at 8.33 µM | actives 0.51% (n = 340,000) | AID 504462, 2011; in the data active = inhibition above about 40%
MEKK2 mut-MEK5: MEK5 binding signal on mutant MEKK2 PB1, primary screen, biochemical, multiplex bead flow cytometry, Alexa488-MEK5; Alexa488-MEK5 binding to MEKK2 mutant; percent response, % at 10 µM; actives 0.35% (n = 290,000); in the data active = percent response above about 24%, passing the limit was not always enough
MEKK3 PB1 HTS: modulators of MEKK3-MEK5 PB1 binding, primary screen, biochemical, wildtype MEKK3, multiplex bead flow cytometry, Alexa488-MEK5. Mitogen-activated protein kinase kinase kinase 3 (Homo sapiens), Q99759. bead-based flow cytometry, Alexa488-MEK5 binding to MEKK3; actives lie on both sides; 0 = blocked by unlabeled MEK5, 100 = vehicle. binding response (% of control), % at 10 µM. actives 1.4% (n = 290,000);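 active = binding response more than 3 SD above or below the average of its plate-row segment, actives on both sides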;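 note: Alexa488 bead fluorescence after subtracting the streptavidin-only scavenger bead signal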
Target sequence (Q99759 whole entry, looked up): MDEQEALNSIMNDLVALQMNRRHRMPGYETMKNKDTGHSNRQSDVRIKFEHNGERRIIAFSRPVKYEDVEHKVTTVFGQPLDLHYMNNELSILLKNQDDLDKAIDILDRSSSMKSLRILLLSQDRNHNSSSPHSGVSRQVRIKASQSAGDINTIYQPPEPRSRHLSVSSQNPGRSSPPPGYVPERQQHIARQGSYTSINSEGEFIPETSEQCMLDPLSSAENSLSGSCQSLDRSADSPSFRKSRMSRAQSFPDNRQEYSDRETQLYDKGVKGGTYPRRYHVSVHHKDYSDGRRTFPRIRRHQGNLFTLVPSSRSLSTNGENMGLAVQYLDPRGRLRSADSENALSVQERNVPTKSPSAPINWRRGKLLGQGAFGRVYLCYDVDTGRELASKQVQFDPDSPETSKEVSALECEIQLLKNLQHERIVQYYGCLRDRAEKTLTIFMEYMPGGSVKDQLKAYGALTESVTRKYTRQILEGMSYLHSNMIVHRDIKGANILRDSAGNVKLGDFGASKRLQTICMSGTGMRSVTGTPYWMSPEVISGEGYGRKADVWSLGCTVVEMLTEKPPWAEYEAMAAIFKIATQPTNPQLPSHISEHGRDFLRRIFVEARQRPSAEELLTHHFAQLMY
UBC13 polyUb: UBC13 polyubiquitin chain formation inhibitors, primary screen, biochemical, TR-FRET, uHTS. Ubiquitin-conjugating enzyme E2 N (Homo sapiens), P61088. inhibition, % at 20 µM. actives 0.47% (n = 330,000). AID 485273, 2010; in the data active = inhibition above about 45%, passing the limit was not always enough
MEKK2 WT-MEK5: modulators of MEK5 binding to wildtype MEKK2, primary screen, biochemical, multiplex bead flow cytometry, Alexa488-MEK5; Alexa488-MEK5 binding to MEKK2 WT; actives lie on both sides; binding response (% of control), % at 10 µM; actives 1.1% (n = 290,000); AID 1531, 2009; in the data active = binding response below about 67% or above about 130%
MEKK2wt confirm: modulators of MEK5 binding to wildtype MEKK2, confirmation, biochemical, single concentration, multiplex bead flow cytometry | shares compounds with MEKK3 PB1 HTS | Alexa488-MEK5 binding to MEKK2 WT; actives lie on both sides | binding response (% of control), % at 10 µM | actives 2.4% (n = 5,900) | AID 1892, 2009; in the data active = binding response below about 16% or above about 210%; inactive = in between
MEKK2mut-MEK5: mutant MEKK2 PB1-MEK5 binding signal retest – biochemical, single concentration, multiplex bead flow cytometry, confirmation. shares compounds with MEKK3 PB1 HTS. Alexa488-MEK5 binding to MEKK2 mutant. percent response, % at 10 µM. actives 2% (n = 5,900). AID 1893, 2009; in the data active = percent response mostly above about 71%, no sharp cut-off; inactive = mostly below about 38%;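 note: higher means compound restores mutant binding toward wildtype level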
MEKK3 confirm: MEKK3 wild-type PB1 binding to MEK5, inhibitors, confirmation, biochemical, bead multiplex flow cytometry, single concentration, wildtype; shares compounds with MEKK3 PB1 HTS; Alexa488-MEK5 binding to MEKK3; hits give low values; binding response (% of control), % at 10 µM; actives 1.8% (n = 5,900);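 active = binding response below 72% of control, or above a set upper limit, though filed actives all read lower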;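 note: lower values mean stronger disruption of MEK5 binding to MEKK3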
Large screens that a line does not name were inactive (follow-up assays come after a bar, where shown); [ ] = remark or other dose.

Cn1c(=O)c2c(ncn2CC(=O)OCC(=O)Nc2cc(Cl)ccc2Cl)n(C)c1=O	MEKK3 PB1 HTS 139 | MEKK2wt confirm inactive | MEKK2mut-MEK5 inactive | MEKK3 confirm inactive
O=C(Nc1cccnc1)c1cc(F)c(F)cc1Cl	MEKK3 PB1 HTS 1.0[inhibitor], MEKK2 WT-MEK5 1.0[inhibitor] | MEKK2wt confirm inactive | MEKK2mut-MEK5 inactive | MEKK3 confirm inactive
CCCN1CCN(CCCNC(=O)c2cc3c(=O)[nH]c4ccc(C)cc4c3s2)CC1	MEKK3 PB1 HTS 67[inhibitor] | MEKK2wt confirm inactive | MEKK2mut-MEK5 inactive | MEKK3 confirm inactive
c1ccc(-c2nnc(CN3CCCc4ccccc43)o2)cc1	MEKK2 mut-MEK5 26, MEKK2 WT-MEK5 9.0 | MEKK2wt confirm inactive | MEKK2mut-MEK5 inactive | MEKK3 confirm inactive
Nc1ccccc1C(=O)NNC1=C(C(=O)C(F)(F)F)CCC1	none
COCC(C)N1CCC(Oc2ccc(C(=O)N3CCCC3)cc2)CC1 (stereo unspecified)	none
CN(C)c1ccc2c3c(ccc(N(C)C)c13)COC2	none
Cc1ccc(S(N)(=O)=O)cc1NC(=O)C(c1ccccc1)c1ccccc1	none
CCCCCNCC(=O)Nc1cccc(C(=O)Nc2cccc(C(F)(F)F)c2)c1	MEKK2 WT-MEK5 174 | MEKK2wt confirm inactive | MEKK2mut-MEK5 inactive | MEKK3 confirm inactive
N#C/C(=C/c1ccc(N2CCCCCC2)o1)c1ccc(Cl)cc1	MEKK2 mut-MEK5 98 | MEKK2wt confirm inactive | MEKK2mut-MEK5 inactive | MEKK3 confirm inactive
COc1cccc(CN2C[C@]34C=C[C@@H](C[C@@H]3S2(=O)=O)O4)c1	none
OC(CN1CCNCC1)Cn1ccc2ccccc21 (stereo unspecified)	PREPL inh 60, MEKK2 mut-MEK5 35 (no result: ATG4B inhibitor) | MEKK2wt confirm inactive | MEKK2mut-MEK5 inactive | MEKK3 confirm inactive
CC1=N/C(=C\c2ccc([N+](=O)[O-])cc2)C(=O)N1c1ccc(Br)c(C)c1	MEKK3 PB1 HTS 82[inhibitor], MEKK2 WT-MEK5 -2.0 | MEKK2wt confirm inactive | MEKK2mut-MEK5 inactive | MEKK3 confirm inactive
C[C@H](CO)N1C[C@H](C)[C@@H](CN(C)C(=O)Nc2ccc(C(F)(F)F)cc2)Oc2ccc(NC(=O)Nc3ccc4c(c3)OCO4)cc2C1=O	none (no result: ATG4B inhibitor, MEKK2 mut-MEK5, MEKK3 PB1 HTS, MEKK2 WT-MEK5)
O=C(CSCC(=O)NC1CCCC1)Nc1ccccc1	MEKK3 PB1 HTS 128 | MEKK2wt confirm inactive | MEKK2mut-MEK5 inactive | MEKK3 confirm inactive
COC(=O)c1ccccc1S(=O)c1snnc1C (stereo unspecified)	none
CC(C)CCN1C(=O)c2ccc(C(=O)OCC(=O)N(CC(C)C)C3CCS(=O)(=O)C3)cc2C1=O (stereo unspecified)	none (no result: MEKK2 mut-MEK5, MEKK3 PB1 HTS, MEKK2 WT-MEK5)
O=c1[nH]c(SCc2ccccc2[N+](=O)[O-])nc2nc[nH]c12	MEKK3 PB1 HTS 45[inhibitor] | MEKK2wt confirm inactive | MEKK2mut-MEK5 inactive | MEKK3 confirm inactive
COCC(=O)N/N=C/c1c(C)[nH]n(-c2ccccc2)c1=O	none
O=C(NCc1ccco1)C1CC(c2ccc(F)cc2)=NO1 (stereo unspecified)	MEKK3 PB1 HTS 73[inhibitor] | MEKK2wt confirm inactive | MEKK2mut-MEK5 inactive | MEKK3 confirm inactive
O=C(NCc1ccccc1F)C1CCCN1C(=O)Nc1ccc(Cl)cc1 (stereo unspecified)	none
O=C(NNC1=C(C(=O)C(F)(F)F)CCC1)c1ccc(Br)cc1	MEKK2 mut-MEK5 25, MEKK3 PB1 HTS 125 | MEKK2wt confirm inactive | MEKK2mut-MEK5 inactive | MEKK3 confirm inactive
COc1ccc(N2C(=O)/C(=C/c3ccc([N+](=O)[O-])cc3)N=C2C)cc1	none
Cc1cc(=O)n2[nH]c(N)c(N=Nc3ccccc3)c2n1	none (no result: UBC13 polyUb)
Cc1cc(=O)oc2c(C)c(OCC(=O)Nc3cccnc3)ccc12	none
CC1=NN(c2ccccc2)C(=O)/C1=C\C=C1/N(C)c2ccccc2C1(C)C	none
CCCP(=O)(CCC)CCP(=O)(c1ccccc1)c1ccccc1	MEKK3 PB1 HTS 63[inhibitor] | MEKK2wt confirm inactive | MEKK2mut-MEK5 inactive | MEKK3 confirm inactive
Cc1cc2c(NC3CCCCC3)ncnc2s1	none (no result: PREPL inh)
CC(/C=C1\SC(=S)N(CCC(=O)Nc2cccc(C(=O)O)c2)C1=O)=C\c1ccccc1	none
NS(=O)(=O)c1ccc(Nc2ncccc2[N+](=O)[O-])cc1	MEKK3 PB1 HTS 1.0[inhibitor], MEKK2 WT-MEK5 0.0[inhibitor] | MEKK2wt confirm inactive | MEKK2mut-MEK5 inactive | MEKK3 confirm inactive
COC(=O)c1cc(C(C)=O)c(C)[nH]c1=O	MEKK3 PB1 HTS 128 | MEKK2wt confirm inactive | MEKK2mut-MEK5 inactive | MEKK3 confirm inactive
CC(C)NCC(O)COC1CCC(C(C)(C)C)CC1 (stereo unspecified)	none
CN(C)C(CNS(=O)(=O)c1ccc(Cl)cc1F)c1ccco1 (stereo unspecified)	none (no result: MEKK2 mut-MEK5, MEKK3 PB1 HTS, MEKK2 WT-MEK5)
O=C(/C(=N/N=C/c1ccc(O)c(O)c1O)c1ccccc1)c1ccccc1	MEKK3 PB1 HTS 136 | MEKK2wt confirm inactive | MEKK2mut-MEK5 inactive | MEKK3 confirm inactive
CC(C)CCN1CC(C(=O)NCc2ccccc2)CC1=O (stereo unspecified)	none
O=C1CCCC2=C1C(c1ccsc1)CC(=O)N2c1ccccc1 (stereo unspecified)	none
CCC(=O)Nc1ccc(C(=O)CSc2nnc(-c3ccc(O)cc3)n2CC2CCCO2)cc1OC (stereo unspecified)	none (no result: MEKK2 mut-MEK5, MEKK3 PB1 HTS, MEKK2 WT-MEK5)
Cc1ccc(C(=O)CN(C(=O)c2ccc(Cl)c(Cl)c2)N2C(=O)C3C4C=CC(C4)C3C2=O)cc1 (stereo unspecified)	MEKK3 PB1 HTS 82[inhibitor] | MEKK2wt confirm inactive | MEKK2mut-MEK5 inactive | MEKK3 confirm inactive
Cn1c(-c2ccc(C=O)s2)nc2c3ccccc3c3ccccc3c21	MEKK2 WT-MEK5 63[inhibitor] | MEKK2wt confirm inactive | MEKK2mut-MEK5 inactive | MEKK3 confirm inactive
COc1ccc(C[C@H]2CN3C(=NC[C@@H]3Cc3ccc(O)cc3)N2C[C@H](C)NC(=O)CCC2CCCCC2)cc1	MEKK2 WT-MEK5 141 | MEKK2wt confirm inactive | MEKK2mut-MEK5 inactive | MEKK3 confirm inactive
